This is an account of results in PubChem BioAssay AID1345085 (National Center for Advancing Translational Sciences (NCATS), 2018).

Inconclusive results are not listed. The source made the active and inactive calls. The call rests on the fitted dose curve; in most records, active means well fitted cell-killing curve with a large enough effect; inconclusive means small, poorly fitted or top-dose-only effect, or effect the other way; inactive means no such curve, though single readings can be large or run the other way.
On the % scale 0 is the no-effect control and ±100 the full control effect; potency means the concentration at half of the fitted maximal effect.

The test system of the assay is Tov-21-G. Briefly: Confirmatory qHTS for gynecologic anti-cancer compounds from libraries of approved drugs and bioactive compounds. Further: nearly all actives have a fitted effect of over 55% in size. To be noted: gynecologic cancer cell panel viability, ATPlite luminescence, 48 h; series mostly up to 57.7 µM; activity change, negative = viability loss: at the top concentration. Put shortly: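 Cells (1,000/well) plated 16 h, then exposed 48 h at 37 °C to 11 concentrations (1:3) from 57.5 uM to 0.977 nM. Viability by ATPlite luminescence after 15 min; IC50 derived, with HEK 293T used for selectivity index.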
(In general: Quantitative high-throughput screening tests each substance at several concentrations.)
As for `CCS(=O)(=O)c1cccc(-c2cc(C(=O)NC3CCN(C)CC3)c(C)c3[nH]c4ncc(C)cc4c23)c1`, the Potency is 1.5 µM (active). Same read-out and setting: next, `Cc1ccc(C(=O)Nc2ccc(CN3CCN(C)CC3)c(C(F)(F)F)c2)cc1C#Cc1cnc2cccnn12`: 1.22 µM (active). For the compound `Cc1cncc2cccc(S(=O)(=O)N3CCCN(C(=O)CN)C[C@@H]3C)c12`, the “activity change, negative = viability loss” value was -18.6% (inactive). Regarding `O=C1NC(=O)C(c2cnc3ccccn23)=C1c1cn2c3c(cccc13)CN(C(=O)N1CCOCC1)CC2`, the Potency was 0.544 µM (active).

For the compound `Cc1cnc(Nc2ccc(CN3CCOCC3)cc2)nc1Nc1cccc(S(=O)(=O)NC(C)(C)C)c1`, the Potency is 0.243 µM (active). `NCCOc1cc(C(=O)Nc2cc(OCCN)c3ccccc3n2)nc(C(=O)Nc2cc(OCCN)c3ccccc3n2)c1`: the Potency is 24.3 µM (active).

On to `C#C[C@]1(O)CC[C@H]2[C@@H]3CCC4=CC(=O)CC[C@@H]4[C@H]3CC[C@@]21CC`, for which the “activity change, negative = viability loss” value is 12.4% (inactive). On to `CC(Oc1ccc2[nH]nc(/C=C/c3cnn(CCO)c3)c2c1)c1c(Cl)cncc1Cl` (configuration not stated), for which the Potency was 6.11 µM (active). On the same count and under the same terms, next, `COc1cc2c(NC3CCN(C(C)C)CC3)nc(C3CCCCC3)nc2cc1OCCCN1CCCC1`: 10.9 µM (active); `CN[C@@H](C)C(=O)N[C@H]1CN(C(=O)CC(C)C)CC[C@H]2CC[C@@H](C(=O)NC(c3ccccc3)c3ccccc3)N2C1=O`: 21.7 µM (active); `CCN(CC)CCNC(=O)c1c(C)[nH]c(/C=C2\C(=O)Nc3ccc(F)cc32)c1C`: 11.2 µM (active). Consider `CC(=O)OC12COC1CC(O)C1(C)C(=O)C(O)C3=C(C)C(OC(=O)C(O)C(NC(=O)OC(C)(C)C)c4ccccc4)CC(O)(C(OC(=O)c4ccccc4)C21)C3(C)C` (configuration not stated), for which the “activity change, negative = viability loss” value was -6.62% (inactive). `CCCCc1oc2ccccc2c1C(=O)c1cc(I)c(OCCN(CC)CC)c(I)c1`: the Potency was 56.2 µM (active). Turning to `CC(=O)NCC(=O)N1C2CCC1c1cc(Nc3ncc(C(F)(F)F)c(NC4CCC4)n3)ccc12` (configuration not stated), the Potency is 3.06 µM (active). In the case of `CNC(=O)CN1CCC(Oc2cc3c(Nc4cccc(Cl)c4F)ncnc3cc2OC)CC1`, the Potency was 7.69 µM (active).

In the case of `CC1=C(CO)C(=O)O[C@@H]([C@@H](C)[C@H]2CC[C@H]3[C@@H]4C[C@H]5O[C@]56[C@@H](O)C=CC(=O)[C@]6(C)[C@H]4CC[C@]23C)C1`, the Potency was 3.35 µM (active). The same measure, in the same setting: the figure for `CN(C)CCC(CSc1ccccc1)Nc1ccc(S(=O)(=O)NC(=O)c2ccc(N3CCN(Cc4ccccc4-c4ccc(Cl)cc4)CC3)cc2)cc1[N+](=O)[O-]` (configuration not stated) is 13.7 µM (active). Take `Cc1ccc(C(N)=O)cc1Nc1nccc(-c2cn(C(C)C)c3cnccc23)n1`: the Potency is 9.68 µM (active). The same measure, in the same setting: the figure for `Nc1ccc(-c2ccc3ncc4ccc(=O)n(-c5cccc(C(F)(F)F)c5)c4c3c2)cn1` is 3.43 µM (active). As to `Cc1ccc2nc(N)[nH]c(=O)c2c1Sc1ccncc1`, the “activity change, negative = viability loss” value is -31.5% (inactive). As to `COC(C)(C)CCn1nc(Nc2c(C)cccc2C)c2cnc(Nc3ccc(OCCN4CCCC4)c(F)c3)nc21`, the Potency was 1.37 µM (active).

In the case of `CCn1cc(-c2ccnc3[nH]c(-c4cccc(CN(C)C)c4)cc23)c(-c2ccc(NC(=O)N(C)C)cc2)n1`, the Potency was 7.49 µM (active). Same read-out and setting: next, `COc1cc2c(Oc3ccc(-c4cnc(Nc5ccc(F)cc5)n(C)c4=O)cc3F)ccnc2cc1OCCCN1CCOCC1`: 19.3 µM (active); `CCCCc1nc2cc(/C=C/C(=O)NO)ccc2n1CCN(CC)CC`: 3.06 µM (active); `COc1cc(Nc2ncc(F)c(Nc3ccc4c(n3)N(COP(=O)(O)O)C(=O)C(C)(C)O4)n2)cc(OC)c1OC`: 1.37 µM (active). The same measure, in the same setting: the figure for `Cn1c(=O)c(F)c(Nc2ccc(I)cc2F)c2c(=O)n(CC(O)CO)cnc21` (configuration not stated) is 2.73 µM (active); for `CN(C[C@@H]1COCCO1)S(=O)(=O)Nc1ccc2ccc3ncc(-c4cnn(C)c4)cc3c(=O)c2c1` it is 17.2 µM (active); for `Cc1cnc(Nc2ccc(OCCN3CCCC3)cc2)nc1Nc1cccc(S(=O)(=O)NC(C)(C)C)c1` it is 1.72 µM (active).

`O=C(/C=C/c1cccc(S(=O)(=O)Nc2ccccc2)c1)NO`: the Potency was 4.73 µM (active).

For `COCCOc1nc(-c2ccc(Cl)c(Cl)c2)n(-c2ccc(NC(=O)CCl)cc2)n1`, the Potency was 1.72 µM (active). The same measure, in the same setting: next, `CN(C)C/C=C/C(=O)Nc1cc2c(Nc3ccc(F)c(Cl)c3)ncnc2cc1OC1CCOC1` (configuration not stated): 3.43 µM (active); `Cc1c(NC(=O)OCC2COCCN2)cn2ncnc(Nc3ccc4c(cnn4Cc4cccc(F)c4)c3)c12` (configuration not stated): 3.06 µM (active).
